PubChem BioAssay (NCI)
Several values for one entry are separate records, joined by “and”; a condition that tells them apart may be missing. Equal values may be shown once. Compounds without any hit were thinned out: in the full panel of roughly 83,000, 20% have a hit.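 Testing used 96-well plates and a 48-hour single-concentration exposure. Example: -40 means 40% of the starting cells died.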 Activity calls are given as the source filed them. Rule for the calls: active = growth percent below 10; inactive = the rest.

Assays:
Experiment in all cases: NCI-60 one-dose screen, 48 h (100 = growth as untreated, 0 = no growth, -100 = all killed)
Details in all cases: 10 µM unless noted
T-47D breast = tested on: T-47D breast
MDA-MB-435 melanoma = tested on: MDA-MB-435 melanoma
SW-620 colon = tested on: SW-620 colon
MCF7 breast = tested on: MCF7 breast
HCT-116 colon = tested on: HCT-116 colon
HCC-2998 colon = tested on: HCC-2998 colon
KM12 colon = tested on: KM12 colon
BT-549 breast = tested on: BT-549 breast

SMILES | growth (T-47D breast) | growth (MDA-MB-435 melanoma) | growth (SW-620 colon) | growth (MCF7 breast) | growth (HCT-116 colon) | growth (HCC-2998 colon) | growth (KM12 colon) | growth (BT-549 breast)
Cc1ccc(-c2noc(CC(=O)c3ccc([N+](=O)[O-])cc3)n2)cc1 | 87.8% (inactive) | 98.1% (inactive) | 102% (inactive) | 98.2% (inactive) | 98.7% (inactive) | 103% (inactive) | 98% (inactive) | –
Nc1ccc2[nH]c(-c3ccccc3)cc(=O)c2c1 | 78% (inactive) | -21.2% (active) | 57.6% (inactive) | 51.7% (inactive) | 81% (inactive) | – | 45.2% (inactive) | –
O=C(O)c1cc(C(=O)O)cc([N+](=O)[O-])c1 | – | 99% (inactive) | – | 104% (inactive) | 101% (inactive) | 110% (inactive) | 109% (inactive) | –
OCCN1CCN(CCO)CC1 | 89.8% (inactive) and 86% (inactive) and 118% (inactive) | 113% (inactive) and 99.8% (inactive) and 115% (inactive) | 99.5% (inactive) and 103% (inactive) | 95.5% (inactive) and 95.1% (inactive) and 107% (inactive) | 104% (inactive) and 87.9% (inactive) and 98.8% (inactive) | 102% (inactive) and 95.7% (inactive) and 107% (inactive) | 108% (inactive) and 96.8% (inactive) and 109% (inactive) | –
CC(O)(CC(=O)CC(=O)c1ccccc1)c1ccccc1 (stereo not drawn) | 108% (inactive) and 109% (inactive) | 97.8% (inactive) | 99.9% (inactive) and 107% (inactive) | 108% (inactive) and 123% (inactive) | 92.3% (inactive) and 92.6% (inactive) | 101% (inactive) and 92.8% (inactive) | 103% (inactive) and 104% (inactive) | –
ClC/C=C/CSc1ncnc2nc[nH]c12 | 98% (inactive) and 99.5% (inactive) | 108% (inactive) and 103% (inactive) | 98.8% (inactive) and 110% (inactive) | 99.8% (inactive) and 93.7% (inactive) | 105% (inactive) | 106% (inactive) and 108% (inactive) | 113% (inactive) and 105% (inactive) | –
OC(COc1cccc2ccccc12)CN1CCN(c2ccc(Cl)cc2)CC1 (stereo not drawn) | 71.2% (inactive) and 96.1% (inactive) | 90.2% (inactive) and 94.6% (inactive) | 71.7% (inactive) and 98.6% (inactive) | – | 60.2% (inactive) and 83.4% (inactive) | 94.2% (inactive) | 90% (inactive) and 113% (inactive) | –
CCC(=O)C(CC)c1cccc(OC)c1 (stereo not drawn) | – | 101% (inactive) | – | 104% (inactive) | 104% (inactive) | 112% (inactive) | 111% (inactive) | 105% (inactive)
O=C1c2c(O)cc(O)cc2OC(c2ccc(O)c(O)c2)C1O (stereo not drawn) | 103% (inactive) | 111% (inactive) | 104% (inactive) | 102% (inactive) | – | – | 114% (inactive) | –
COc1ccc(C2c3cc4c(c(OC)c3CC3OCC(=O)C32)OCO4)cc1OC (stereo not drawn) | – | – | – | 6.05% [100 µM] (active) and -81% [100 µM] (active) | – | – | – | –
COc1cc([C@H]2OC[C@@H]3C(c4cc(OC)c5c(c4)OCO5)OC[C@H]23)cc(OC)c1OC (stereo partly drawn) | – | – | – | 67.2% [100 µM] (inactive) and 7.31% [100 µM] (active) | – | – | – | –
COc1cc2c(Nc3ccc(Cl)c(Cl)c3F)ncnc2cc1OCC1C[C@@H]2CN(C)C[C@@H]2C1 (stereo partly drawn) | -74.6% (active) and -6.7% (active) | -95.8% (active) and -38% (active) | -76.6% (active) and 6.96% (active) | – | -85.4% (active) and 7.79% (active) | -87.7% (active) and 22.2% (inactive) | -88.5% (active) and 39.9% (inactive) | –
O=C(Cc1cccc2ccccc12)N/N=C/c1ccc2c(c1)CCC2 | – | 7.56% (active) | 54.8% (inactive) | 80.5% (inactive) | 66.4% (inactive) | 81.9% (inactive) | 54.3% (inactive) | –
NC(=S)NN=C1CCC(C2CCCCC2)CC1 (stereo not drawn) | 44.1% (inactive) and 40% (inactive) | 79.1% (inactive) and 77.2% (inactive) | – | 83% (inactive) and 95.1% (inactive) | 73.9% (inactive) and 78.6% (inactive) | 92.9% (inactive) and 94.7% (inactive) | 94.5% (inactive) and 93.9% (inactive) | –
CNC(=O)c1cccnc1 | – | 105% (inactive) | 106% (inactive) | 105% (inactive) | 103% (inactive) | 110% (inactive) | 110% (inactive) | 101% (inactive)
